Source: PubChem BioAssay (National Center for Advancing Translational Sciences (NCATS))
Tau fibril ThT – inhibitors of human tau fibril formation, thioflavin T binding. P10636. recombinant tau K18 P301L, heparin-induced fibrillization, ThT fluorescence. Potency, µM (highest dose often 57.4 µM), for the others: at the top dose activity, negative = inhibition, usual class: inhibitors. 2.1% of 270,000 active; note: nearly all actives have a fitted effect of over 55% in size
Target sequence (P10636 561-689 P618L limits assumed): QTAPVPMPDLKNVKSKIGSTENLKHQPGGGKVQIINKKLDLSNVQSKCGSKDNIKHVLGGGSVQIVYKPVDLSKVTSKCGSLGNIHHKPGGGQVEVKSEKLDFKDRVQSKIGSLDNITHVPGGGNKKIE
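Using a mix of unlabeled (15 uM) and Alexa 594-labeled (0.24 uM) tau K18 P301L, heparin-triggered fibrillization over 6 hr at 37 C was scored by ThT fluorescence.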
TRb SRC2 PPI – inhibitors of human thyroid hormone receptor beta-SRC2 interaction. P10828. TRbeta-SRC2 peptide binding, fluorescence polarization; receptor liganded with 1 µM T3. Potency, µM (top dose mostly 106 µM), for the others: top-dose activity change, negative = inhibition, usual class: inhibitors. 0.065% of 280,000 active. AID 1469;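 note: plate controls were bound peptide for no effect and peptide without receptor for full effect; nearly all actives have a fitted effect of over 50% in size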
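Compounds were added to 0.6 uM TRb ligand-binding domain and 20 nM Texas Red-labeled SRC2 peptide in Tris buffer containing 1 uM T3, incubated 5 hr at ambient temperature, then read by fluorescence polarization.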
RGS12 GoLoco inh – RGS12 GoLoco-Gai1 interaction inhibition. Gai1:RGS12 GoLoco peptide FP, rhodamine, 10 min. P63096. Potency, µM (series often up to 61.6 µM), inactives show at the highest dose activity, negative = inhibition, hits mostly inhibitors. 0.44% of 230,000 active; active = well fitted inhibition curve with a large enough effect, not every such curve was filed as active; inactive = no such curve, though single readings can be large or run the other way; note: nearly all actives have a fitted effect of over 30% in size
Target sequence (P63096 whole entry, looked up): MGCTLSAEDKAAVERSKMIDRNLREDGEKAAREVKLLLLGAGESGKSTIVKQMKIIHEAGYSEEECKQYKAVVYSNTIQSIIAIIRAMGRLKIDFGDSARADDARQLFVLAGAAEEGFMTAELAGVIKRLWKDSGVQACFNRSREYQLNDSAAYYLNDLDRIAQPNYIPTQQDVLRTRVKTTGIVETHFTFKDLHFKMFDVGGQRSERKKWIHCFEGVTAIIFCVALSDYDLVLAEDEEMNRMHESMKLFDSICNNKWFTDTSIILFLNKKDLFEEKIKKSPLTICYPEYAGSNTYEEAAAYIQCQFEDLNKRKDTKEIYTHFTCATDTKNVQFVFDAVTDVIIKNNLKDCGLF
TexasRed fluor – alters Texas Red total fluorescence, flagging assay interference. TRb/SRC2 Texas Red total fluorescence interference. Potency, µM (highest dose often 106 µM), for inactives: at the highest dose fluorescence change, negative = quenching. 0.29% of 280,000 active. AID 1479; active = well fitted curve in either direction with a large enough effect; inconclusive = small, poorly fitted or top-dose-only effect
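Flags fluorescent or light-absorbing compounds by total fluorescence, S + 2P, at 555 nm excitation and 632 nm emission. Mixture: 20 nM Texas Red SRC2 peptide, 0.6 uM human TRb LBD, 1 uM T3, 5% DMSO; compound exposure 5 h at ambient temperature.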
Tau FP inhib – inhibitors of human tau fibril formation; K18 P301L tau heparin fibrillization, Alexa594 FP, 6 h; 0.39% of 280,000 active; Potency, µM (doses to about 57.7 µM), for inactives: at the top dose activity, negative = inhibition, most hits filed as inhibitors; P10636; AID 1468; note: nearly all actives have a fitted effect of over 55% in size
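Steps: dispense K18 P301L tau (15 uM plus 0.24 uM Alexa 594 tracer, final) in pH 7 sodium acetate; add compound; add heparin (20 uM final); incubate 6 hr, 37 C; add ThT (30 uM final); after 1 hr ambient, read FP.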
Tau fluor counter – counter-screen for tau fibril formation inhibitors; tau K18 P301L (four-repeat tau fragment) Alexa594 fluorescence, heparin fibrillization; Potency, µM (highest dose often 57.7 µM), inactives show at the top dose activity change, negative = decrease; 0.93% of 280,000 active; note: nearly all actives have a fitted effect of over 55% in size
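Human K18 P301L tau (15 uM unlabeled plus 0.24 uM Alexa 594-labeled, final) in 100 mM sodium acetate pH 7 was mixed with compound and 20 uM heparin and incubated 6 hr at 37 C.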
The depositor's hits bear a star; i = inactive; u = inconclusive; x = not tested or not shown; [ ] = remark or other dose. An excerpt weighted towards active compounds, which were near 3.1% of everything screened. Unless noted, calls come from the whole dose curve; as a rule, active = well fitted curve in the direction sought with a large enough effect; inconclusive = small, poorly fitted or top-dose-only effect, or another doubt; inactive = no such curve, though single readings can be large; an effect the other way counts as inactive or inconclusive. Unless noted, % is set by controls: 0 for no effect and ±100 for the full control effect; potency is the fitted concentration of half-maximal effect.

SMILES	Tau fibril ThT	TRb SRC2 PPI	RGS12 GoLoco inh	TexasRed fluor	Tau FP inhib	Tau fluor counter
Cc1ccc(S(=O)(=O)CCC(=O)NCCN2C(=O)S/C(=C\c3ccccc3)C2=O)cc1	u	-0.3%	x	-1.7%	-3.9%	-11.7%
CC1CCC(C(C)C)C(OC(=O)COC(=O)c2cc(O)ccc2N)C1 (centres undefined)	-13.7%	-2.0%	-7.8%	-0.7%	u	11.2µM*[quencher]
COc1cc(O)c2c(=O)c(O)c(-c3ccc(O)c(O)c3)oc2c1	5.01µM*	7.9%	-6.4%	50.1µM*[quencher]	-1.9%	20µM*[quencher]
CC(C)CCN1C(=O)N(c2ccccc2)C(=O)C1CC(=O)Nc1ccc(Cl)cc1 (centres undefined)	0.2%	-5.1%	x	1.1%	-7.8%	-23.8%
Cc1cc(-c2nn(-c3ccccc3)cc2/C=C2\SC(N)=NC2=O)ccc1OC(C)C	-0.7%	-0.5%	46.0%	-2.4%	3.16µM*	u
COc1ccc(/C=C2\SC(=S)N(CCCC(=O)Nc3ccccn3)C2=O)cc1OC	u	5.7%	44.6%	-1.5%	-14.0%	-24.3%
COC(=O)c1c(SCC(=O)Nc2cc(OC)cc(OC)c2)[nH]c2ccc(C)cc2c1=O	-11.0%	-5.6%	x	1.0%	-2.6%	-13.0%
O=c1cc(-c2cccc(O)c2O)oc2ccccc12	12.6µM*	-4.3%	-9.7%	-6.3%	2.9%	u
CN1C(=O)CSc2ccc(NC(=O)Nc3ccccn3)cc21	u	-5.9%	27.1%	-2.9%	13.0%	u
COC(=O)c1c(-c2cccs2)csc1NC(=O)c1ccc(Br)cc1	15.8µM*	-8.6%	x	u	u	-23.8%
CCOc1ccc(NC(=O)N2CCC(CN3CCCCCC3)CC2)cc1	u	-29.3%	x	126µM*[quencher]	-13.7%	-1.3%
Cc1ccc(-c2nn(CC(N)=O)c(=O)c3ccccc23)cc1S(=O)(=O)N(C)C	-3.9%	-16.5%	2.8%	-1.3%	4.1%	-4.6%
CCc1ccc(NC(=O)c2ccc(F)c(S(=O)(=O)NC3CCCCCC3)c2)cc1	2.8%	2.2%	x	-0.2%	u	u
O=C1c2oc3ccccc3c(=O)c2C(c2cccc(Br)c2)N1c1ccccn1 (centres undefined)	1.5%	3.7%	x	0.6%	-10.2%	-6.9%
Cc1cc(C(=O)N/N=C/c2cccc([N+](=O)[O-])c2)c2ccccc2n1	u	1.9%	1.6%	-2.1%	-7.5%	-8.4%
COc1cc(OC)c(OC)cc1/C=N/Nc1nc2ccccc2[nH]1	u	-5.0%	1.3%	-2.3%	0.8%	-21.8%
COC(=O)/C=C/c1cc(O)ccc1O	u	8.1%	2.82µM*	-4.5%	-12.2%	-26.9%
CC(C)CNC(=O)NC(=O)COc1c(F)c(F)cc(F)c1F	u	5.6%	x	0.8%	u	15.8µM*[quencher]
O=C(Nc1cccc(Cl)c1)OCC#CCCl	x	0.794µM*	x	7.94µM*[fluorescent]	x	x
O=C(CN1CCOCC1)OCCCc1ccccc1	-12.3%	-6.9%	-3.2%	0.6%	0.2%	-10.3%
CCCc1ccc(OCC(=O)Nc2scc(-c3cccs3)c2C(=O)OC)cc1	22.4µM*	-28.6%	x	-26.7%	u	-23.4%
COc1cc(/C=N/c2oc(-c3ccccc3)cc2C#N)ccc1O	15.8µM*	-5.4%	193.6%	0.8%	8.7%	u
COCCn1c(SCCCC(=O)c2ccc(Br)cc2)nnc1-c1ccncc1	-15.1%	-4.9%	-9.9%	0.4%	10.1%	-9.5%
COc1cc([N+](=O)[O-])cc(/C=N/NC(=O)c2cncc(Br)c2)c1O	12.6µM*	2.3%	8.4%	-11.0%	4.2%	-15.7%
CCOC(=O)c1cnc2ccc(Cl)cc2c1Nc1ccc(N2CCOCC2)cc1	15.8µM*	15.0%	x	0.2%	-12.1%	u
SMILES	Tau fibril ThT	TRb SRC2 PPI	RGS12 GoLoco inh	TexasRed fluor	Tau FP inhib	Tau fluor counter
CC(C)CCC(C(=O)O)C(C)CC(=O)NNC(=O)c1ccco1 (centres undefined)	-13.4%	12.4%	8.4%	-3.8%	0.8%	-15.8%
Cc1ccc(Nc2c(-c3ccccc3O)nc3cnccn23)cc1	-17.2%	-2.6%	3.1%	-1.1%	10.3%	17.8µM*[quencher]
CN(C)c1ccc(NC(=O)C(=O)C2C(=O)Nc3ccccc32)cc1 (centres undefined)	14.1µM*	-4.4%	5.3%	-2.0%	6.4%	-21.3%
CC1(C)COC(/C=C/c2ccc([N+](=O)[O-])cc2)=N1	u	-9.0%	4.5%	0.9%	4.4%	-16.8%
CCn1c(CSc2nnc3ccccn23)nc2cc(C(=O)O)ccc21	-6.2%	7.94µM*	4.47µM*	39.8µM*[fluorescent]	-0.5%	18.3%
c1ccc(Nc2cccc(Nc3ccccc3)c2)cc1	u	3.5%	7.4%	0.5%	-1.2%	11.2µM*[quencher]
Oc1ccccc1-c1nc2cnccn2c1Nc1ccc(Cl)cc1	-14.2%	2.6%	x	-1.2%	-1.4%	12.6µM*[quencher]
CCOc1ccc(-c2[nH]ncc2Oc2ccccc2OC)c(O)c1	u	0.1%	8.4%	-8.4%	1.3%	14.1µM*[quencher]
O/C(=C\c1ccc2ccccc2n1)c1ccc(O)cc1O	1.78µM*	-0.3%	15.7%	-2.6%	0.3%	u
CCOc1ccc2nc3cc(N)ccc3c(N)c2c1	7.08µM*	-1.5%	9.4%	u	u	12.6µM*[quencher]
CN1C(=O)N(C)C2(c3ccccc3)NC(=O)NC12c1ccccc1 (centres undefined)	-2.9%	0.3%	-1.1%	-0.4%	4.7%	1.3%
COC(=O)CCC(C)C1CCC2C3C(C[C@H](O)C12C)C1(C)CC[C@@H](O)CC1C[C@H]3O (some centres undefined)	-9.8%	-8.4%	0.8%	-0.4%	17.4%	6.8%
N#Cc1cc2c(nc1SCC(O)CS(=O)(=O)Cc1ccc(Cl)cc1)CCCC2 (centres undefined)	-14.0%	-5.8%	17.4%	0.4%	-2.4%	u
Cc1ccccc1OCCSc1nc2ccc(NC(=O)c3cccs3)cc2s1	14.1%	4.6%	x	9.3%	10µM*	u
O=C(Cn1ncc2c3ccccc3n(Cc3ccccc3F)c2c1=O)N1CCCCC1	-4.4%	8.2%	x	-1.1%	0.3%	-7.5%
CC(C)(C)c1ccc(C2C3=C(CCCC3=O)NC3=C2C(=O)c2ccccc23)cc1 (centres undefined)	u	0.2%	10.0%	-0.5%	11.3%	u
Cc1ccc(/C=C/C(=O)c2c(C)cc(C)[nH]c2=O)cc1	-11.2%	-2.3%	9.3%	-3.3%	5.4%	-2.1%
COc1cc(/C=N/NC(=O)c2cncc(Br)c2)cc([N+](=O)[O-])c1O	12.6µM*	-6.1%	6.7%	-7.2%	1.1%	-26.5%
N#CC(=C=[N-])C1=C(C#N)C(c2ccccc2F)C([n+]2ccccc2)C(O)(C2CC2)N1 (centres undefined)	u	3.5%	40.4%	2.3%	-1.1%	-25.2%
Fc1ccc(C2=CC(c3ccc(F)cc3)n3c(nc4ccccc43)N2)cc1 (centres undefined)	u	-0.7%	x	2.4%	-0.6%	3.2%
C=CCSc1nccc(-c2cc(Cl)sc2Cl)n1	-13.3%	7.7%	-0.8%	-1.1%	-4.3%	-20.8%
